# The supplement of paper PMC3545927
# This is one part of the list. How many sequences the whole screen found active is unknown.
# Target: furin, P09958
# Assay: furin cleavage Z-score vs untreated control; higher = more cleavage, active = 3.5 or more, inactive = 1 or less, 8 variable residues between constant flanks
# Summary of the method: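 Furin-free reactions served as the baseline for the cleavage Z-score, which is the log read count lowess-adjusted and scaled by median absolute deviation. Counts came from released DNA, adapter-tagged by PCR and sequenced. Purified furin had cut 8-mer peptides fused to a cDNA oligonucleotide on magnetic beads during 7.5, 15 or 30 min at 1:10 enzyme:substrate.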
# 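Note: purified furin at 1:10 enzyme:substrate in 50 mM HEPES pH 7.5.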
# furin, P09958, sequence (P09958 whole entry): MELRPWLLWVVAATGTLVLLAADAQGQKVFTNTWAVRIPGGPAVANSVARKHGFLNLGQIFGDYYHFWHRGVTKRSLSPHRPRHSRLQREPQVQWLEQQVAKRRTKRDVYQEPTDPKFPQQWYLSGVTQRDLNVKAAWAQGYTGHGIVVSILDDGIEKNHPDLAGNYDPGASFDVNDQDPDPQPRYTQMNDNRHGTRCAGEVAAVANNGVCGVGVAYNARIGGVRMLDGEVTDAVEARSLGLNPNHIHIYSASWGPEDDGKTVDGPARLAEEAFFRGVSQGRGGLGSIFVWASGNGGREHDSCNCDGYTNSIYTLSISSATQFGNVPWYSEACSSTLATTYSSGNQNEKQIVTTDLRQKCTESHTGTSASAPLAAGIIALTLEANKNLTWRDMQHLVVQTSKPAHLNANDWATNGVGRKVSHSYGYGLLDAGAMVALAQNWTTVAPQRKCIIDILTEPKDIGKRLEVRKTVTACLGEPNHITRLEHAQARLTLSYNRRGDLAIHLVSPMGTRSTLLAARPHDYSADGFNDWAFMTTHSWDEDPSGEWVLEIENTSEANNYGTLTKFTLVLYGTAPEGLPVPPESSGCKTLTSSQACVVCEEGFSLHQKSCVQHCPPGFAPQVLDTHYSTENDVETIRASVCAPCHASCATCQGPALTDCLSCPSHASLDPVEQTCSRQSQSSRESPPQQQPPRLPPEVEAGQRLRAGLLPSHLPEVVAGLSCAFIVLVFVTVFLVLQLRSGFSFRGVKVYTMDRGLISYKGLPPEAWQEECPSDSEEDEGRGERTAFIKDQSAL
Sequence,furin cleavage Z-score (7.5 min),furin cleavage Z-score (15 min),furin cleavage Z-score (30 min)
CADSVIDCNTAGNASASA [HC885],0.968 (inactive),0.824 (inactive),1.02
CAASGVLTTSAGNASASA [HC1511],-1.03 (inactive),-0.000581 (inactive),-0.909 (inactive)
CAMEECSQHYAGNASASA [HC1769],0.65 (inactive),1.28,2.12
CAGVPPLRAWAGNASASA [HC1617],0.794 (inactive),0.986 (inactive),0.446 (inactive)
CAVTPIDTTIAGNASASA [HC1436],-0.162 (inactive),-2.25 (inactive),-0.263 (inactive)
CARKPRDLELAGNASASA [FS-2038],8.14 (active),11 (active),10.9 (active)
CARKPRPLDPAGNASASA [FS-2563],1.12,0.612 (inactive),0.941 (inactive)
CAQPEYDLELAGNASASA [HC1548],1.74,0.744 (inactive),0.874 (inactive)
CARKPRDYTIAGNASASA [FS-2695],0.48 (inactive),0.851 (inactive),3.93 (active)
CARKSRDMEIAGNASASA [FS-2980],0.641 (inactive),-0.334 (inactive),1.3
CAAAVTSPLTAGNASASA [HC1058],0.302 (inactive),-1.38 (inactive),-0.302 (inactive)
CARNSTGLYHAGNASASA [HC258],0.587 (inactive),-0.804 (inactive),-0.846 (inactive)
CATTALVMAQAGNASASA [HC325],0.431 (inactive),-0.525 (inactive),-0.108 (inactive)
CAMETCSQHLAGNASASA [HC1718],-0.505 (inactive),1.16,2.25
CARLGRSIDDAGNASASA [FS-2275],5.11 (active),6.98 (active),5.82 (active)
CARLKRNQEKAGNASASA [FS-2707],-0.221 (inactive),0.44 (inactive),1.38
CARLKRNIGYAGNASASA [FS-1962],4.52 (active),7.71 (active),8.24 (active)
CARLKRSRLKAGNASASA [FS-1741],3.6 (active),6.18 (active),7.33 (active)
CARLRRPIGKAGNASASA [FS-3160],-0.962 (inactive),-0.579 (inactive),-1.27 (inactive)
CARLKRYHSQAGNASASA [FS-2156],1.21,-0.314 (inactive),1.6
CARLKREIEKAGNASASA [FS-2431],9.68 (active),9.27 (active),9.19 (active)
CARLGRIVDRAGNASASA [FS-1737],-0.217 (inactive),-0.37 (inactive),0.14 (inactive)
CARLRKDQLKAGNASASA [FS-2432],-0.25 (inactive),0.106 (inactive),1.29
CAIVPCHRPSAGNASASA [HC2304],0.422 (inactive),0.63 (inactive),0.055 (inactive)
CAGKSTKVPAAGNASASA [HC778],1.37,0.655 (inactive),-0.125 (inactive)
CAEMTTPCSGAGNASASA [HC1966],-0.105 (inactive),-0.176 (inactive),-0.555 (inactive)
CASSEANAEDAGNASASA [HC1365],-1.29 (inactive),-2.48 (inactive),-1.24 (inactive)
